Here are results for 5 compounds from PubChem BioAssay (EPA / NIEHS).

Experiment [1] in a line: ATG_PXRE_CIS: Attagene CIS-FACTORIAL HepG2 Assay for human Pregnane X Receptor Element (PXRE) (AID 2282957). To be noted: HepG2 Attagene CIS-FACTORIAL PXRE reporter, mRNA; actives raise or lower the signal. In outline: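 Transfect HepG2 with MRTUs (cis promoter elements); dose chemical, incubate 24 h; isolate RNA, RT with oligo(dT), PCR, 6-FAM label, HpaI cut, CE. Gain/loss fit vs DMSO.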

Experiment [2] can be described thus: ATG_PPRE_CIS: Attagene CIS-FACTORIAL HepG2 Assay for human Peroxisome Proliferator-activated Response Element (PPRE) (AID 2282958). The conditions noted are these: HepG2 PPRE cis-element reporter, Attagene transcription factor profiling; actives raise or lower the signal. The method, boiled down:
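Read-out: fluorescent reporter mRNA fragments resolved by capillary electrophoresis after RT-PCR. HepG2 cells carried transiently transfected PPRE-driven cis reporter constructs and were dosed for 24 h; gain or loss of signal fitted relative to DMSO.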

The nature of experiment [3]: ATG_RORE_CIS: Attagene CIS-FACTORIAL HepG2 Assay for human RAR-related Orphan Receptor Element (RORE) (AID 2282959). To be noted: HepG2 Attagene cis-factorial RORE reporter, mRNA; actives raise or lower the signal. In outline: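 Readout: fluorescent reporter mRNA by RT-PCR plus capillary electrophoresis, 24 h after dosing transfected HepG2 cells. Endogenous transcription factor activity on a cis promoter element is measured. Gain or loss of signal fitted against DMSO.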

Experiment [4] can be described thus: ATG_Sox_CIS: Attagene CIS-FACTORIAL HepG2 Assay for human SRY-box transcription factor (SOX) (AID 2282960). To be noted: HepG2 Attagene cis-factorial SOX reporter, mRNA; actives raise or lower the signal. The method, boiled down: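 Read-out: fluorescent RT-PCR products of SOX1-linked reporter transcripts resolved by capillary electrophoresis, fitted bidirectionally against DMSO. Transiently transfected HepG2 cells, 24 h after chemical exposure, endogenous transcription factor activity.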

The target of experiment [5] is Transcription factor Sp1 (Homo sapiens) (UniProt P08047). As to the kind of experiment: ATG_Sp1_CIS: Attagene CIS-FACTORIAL HepG2 Assay for human Specificity Protein 1 (Sp1) (AID 2282961). To be noted: HepG2 Sp1 cis-reporter transcription, actives raise or lower the signal. The method, boiled down:
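Read-out: fluorescence of 6-FAM-labeled, HpaI-digested RT-PCR products separated by capillary electrophoresis. HepG2 cells carried transfected cis-element reporter units and were exposed to chemicals for 24 h; gain or loss of signal fitted relative to DMSO.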

Experiment [6] can be described thus: ATG_SREBP_CIS: Attagene CIS-FACTORIAL HepG2 Assay for human Sterol Regulatory Element Binding (SREBP) (AID 2282962). To be noted: HepG2 Attagene cis-factorial SREBP reporter, mRNA; actives raise or lower the signal. The method, boiled down: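 HepG2 cells transiently transfected with multiplexed cis-element reporter units report endogenous transcription factor activity. After 24 h of chemical exposure, reporter mRNA was quantified by RT-PCR, 6-FAM labelling, HpaI digestion and capillary electrophoresis; bidirectional fits used DMSO as baseline.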

The nature of experiment [7]: ATG_TA_CIS: Attagene CIS-FACTORIAL HepG2 Assay for human TA Basal Promoter (AID 2282964). To be noted: HepG2 Attagene CIS-factorial TA basal promoter reporter; actives raise or lower the signal. The method, boiled down: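 Read-out: fluorescent reporter-transcript fragments resolved by capillary electrophoresis after RT-PCR and HpaI digestion. Source: HepG2 cells carrying transiently transfected multi-reporter cis constructs, treated 24 h. Endpoint fitted bidirectionally relative to DMSO.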

The nature of experiment [8]: ATG_TCF_b_cat_CIS: Attagene CIS-FACTORIAL HepG2 Assay for human T-Cell-Factor with beta-catenin (TCF/b-cat) (AID 2282965). To be noted: HepG2 TCF/beta-catenin cis-reporter transcription, actives raise or lower the signal. In outline: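 HepG2, transient MRTU transfection, cis-element-driven reporters (endogenous TFs). 24 h compound exposure. Readout: reporter mRNA by RT-PCR + 6-FAM primer extension, HpaI digest, capillary electrophoresis. Gain/loss fit vs DMSO baseline.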

The nature of experiment [9]: ATG_TAL_CIS: Attagene CIS-FACTORIAL HepG2 Assay for human TAL Basal Promoter (AID 2282966).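 Further: background control endpoint measuring basal TAL promoter reporter mRNA not a specific factor.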 To be noted: HepG2 Attagene cis-factorial TAL promoter reporter; actives raise or lower the signal. In outline: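 Fluorescence of labelled reporter cDNA fragments, resolved by capillary electrophoresis, gave the readout. Human HepG2 liver cells carried transiently transfected cis-element reporter units and were treated for 24 hours; activity was fitted bidirectionally against DMSO.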

Experiment [10] is described as follows: ATG_TGFb_CIS: Attagene CIS-FACTORIAL HepG2 Assay for human Transforming Growth Factor (TGF) (AID 2282967). The conditions noted are these: HepG2 Attagene CIS TGFb reporter, mRNA transcription; actives raise or lower the signal. In outline:
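Transient MRTU transfection of HepG2 (FuGene 6). Dose 24 h. TriZol RNA, oligo(dT) RT, PCR, 6-FAM primer extension, HpaI cut, CE. Bidirectional fit, DMSO = baseline.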

Experiment [11] is described as follows: ATG_VDRE_CIS: Attagene CIS-FACTORIAL HepG2 Assay for human Vitamin D Receptor Element (VDRE) (AID 2282968). The conditions noted are these: HepG2 VDRE cis-reporter transcription, actives raise or lower the signal. In outline:
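Cell-based multiplexed reporter format in human liver HepG2 cells, 24 h post-dose. Fluorescence from capillary electrophoresis of reporter cDNA gives the signal, with DMSO as negative control and baseline.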

Experiment [12] has as its target Estrogen receptor (Homo sapiens) (UniProt P03372). As to the kind of experiment: ATG_ERa_TRANS: Attagene TRANS-FACTORIAL HepG2 Assay for human Estrogen Receptor alpha (ERa) (AID 2282970; active means hit-call score of the fitted dose curve at least 0.9, where 1 is the maximum). The conditions noted are these: HepG2 Attagene TRANS ERa GAL4 reporter, mRNA. In outline: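 Human liver HepG2, transient transfection of multiple GAL4-UAS reporter units; TRANS format (exogenous NR-Gal4 chimera). 24 h dosing. Readout: reporter mRNA, RT-PCR, 6-FAM primer extension, HpaI digest, capillary electrophoresis. Positive direction vs DMSO.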

Experiment [13] addresses X-box-binding protein 1 (Homo sapiens) (UniProt P17861). As to the kind of experiment: ATG_Xbp1_CIS: Attagene CIS-FACTORIAL HepG2 Assay for human X-box Binding Protein 1 (XBP1) (AID 2282972). To be noted: HepG2 XBP1 cis-element reporter, Attagene multiplex; actives raise or lower the signal. In outline: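 HepG2 cells transiently transfected with cis-regulated multiple reporter transcription units; endogenous transcription factor activity measured 24 hours after chemical dosing. Reporter mRNA quantified by RT-PCR, 6-FAM primer extension, HpaI digestion and capillary electrophoresis; bidirectional fitting versus DMSO.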

The nature of experiment [14]: ATG_M_19_TRANS: Attagene TRANS-FACTORIAL HepG2 Assay for M19 Transcription Factor (Internal Marker) (AID 2282974; active means hit-call score of the fitted dose curve at least 0.9, where 1 is the maximum). The conditions noted are these: HepG2 Attagene TRANS-FACTORIAL M19 internal marker reporter. In outline: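 24 h chemical exposure of transiently transfected HepG2 (MRTU library). RNA → oligo(dT) RT → PCR → 6-FAM labelling → HpaI cut → CE fluorescence. Positive-direction fit vs DMSO baseline; background internal-marker readout.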

Experiment [15] addresses Signal transducer and activator of transcription 3 (Homo sapiens) (UniProt P40763). As to the kind of experiment: ATG_STAT3_CIS: Attagene CIS-FACTORIAL HepG2 Assay for human Signal Transducer and Activator of Transcription 3 (STAT3) (AID 2282963). To be noted: HepG2, Attagene cis-factorial STAT3 reporter transcription; actives raise or lower the signal. In outline: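 Values derive from bidirectional fits relative to DMSO of reporter mRNA levels, measured by RT-PCR with capillary electrophoresis, in HepG2 cells carrying transiently transfected cis-regulated reporter units and exposed 24 h.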

The nature of experiment [16]: ATG_GAL4_TRANS: Attagene TRANS-FACTORIAL HepG2 Assay for GAL4 (Internal Marker) (AID 2282976; active means hit-call score of the fitted dose curve at least 0.9, where 1 is the maximum). To be noted: HepG2 Attagene TRANS GAL4 internal marker reporter. The method, boiled down:
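First, HepG2 cells were transfected with reporter units under GAL4-UAS control. Next, they were treated with chemical for 24 h. Finally, RNA was reverse-transcribed, PCR-amplified, FAM-labelled and resolved by capillary electrophoresis, with induction scored against DMSO.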

Results filed as inconclusive are left out. The source made the active and inactive calls. How the source made its calls, unless noted: active means hit-call score of the fitted dose curve at least 0.9, where 1 is the maximum; inactive means score below 0.9.

Sequence of X-box-binding protein 1 (Homo sapiens) (P17861 whole entry, looked up): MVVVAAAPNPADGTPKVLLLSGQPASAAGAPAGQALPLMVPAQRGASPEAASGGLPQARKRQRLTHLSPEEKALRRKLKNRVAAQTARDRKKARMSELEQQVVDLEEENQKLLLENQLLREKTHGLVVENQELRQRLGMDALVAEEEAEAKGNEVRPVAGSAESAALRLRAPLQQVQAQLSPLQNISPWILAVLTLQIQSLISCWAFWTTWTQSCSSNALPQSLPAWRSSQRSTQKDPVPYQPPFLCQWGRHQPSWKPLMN
Sequence of Signal transducer and activator of transcription 3 (Homo sapiens) (P40763 whole entry, looked up): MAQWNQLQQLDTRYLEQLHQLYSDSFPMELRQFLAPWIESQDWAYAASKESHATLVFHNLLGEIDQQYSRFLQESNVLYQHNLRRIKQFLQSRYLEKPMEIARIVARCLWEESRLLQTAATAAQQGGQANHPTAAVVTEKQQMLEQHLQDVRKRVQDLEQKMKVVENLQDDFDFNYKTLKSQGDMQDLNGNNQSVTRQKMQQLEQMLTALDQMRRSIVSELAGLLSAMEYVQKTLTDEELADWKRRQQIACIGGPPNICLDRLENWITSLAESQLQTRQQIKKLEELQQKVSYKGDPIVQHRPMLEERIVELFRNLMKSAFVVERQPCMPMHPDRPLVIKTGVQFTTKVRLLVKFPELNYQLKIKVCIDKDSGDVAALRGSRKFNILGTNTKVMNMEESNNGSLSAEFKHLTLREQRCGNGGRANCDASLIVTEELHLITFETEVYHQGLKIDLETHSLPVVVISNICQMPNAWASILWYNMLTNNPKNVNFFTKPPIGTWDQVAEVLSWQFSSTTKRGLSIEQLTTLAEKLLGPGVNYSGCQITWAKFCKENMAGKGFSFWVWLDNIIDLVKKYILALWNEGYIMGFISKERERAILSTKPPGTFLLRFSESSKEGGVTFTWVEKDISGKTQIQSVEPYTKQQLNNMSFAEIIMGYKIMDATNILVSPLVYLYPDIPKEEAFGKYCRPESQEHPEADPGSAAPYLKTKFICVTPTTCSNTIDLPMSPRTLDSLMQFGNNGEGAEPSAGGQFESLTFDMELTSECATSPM
Sequence of Estrogen receptor (Homo sapiens) (P03372 whole entry, looked up, the tested form may be a part): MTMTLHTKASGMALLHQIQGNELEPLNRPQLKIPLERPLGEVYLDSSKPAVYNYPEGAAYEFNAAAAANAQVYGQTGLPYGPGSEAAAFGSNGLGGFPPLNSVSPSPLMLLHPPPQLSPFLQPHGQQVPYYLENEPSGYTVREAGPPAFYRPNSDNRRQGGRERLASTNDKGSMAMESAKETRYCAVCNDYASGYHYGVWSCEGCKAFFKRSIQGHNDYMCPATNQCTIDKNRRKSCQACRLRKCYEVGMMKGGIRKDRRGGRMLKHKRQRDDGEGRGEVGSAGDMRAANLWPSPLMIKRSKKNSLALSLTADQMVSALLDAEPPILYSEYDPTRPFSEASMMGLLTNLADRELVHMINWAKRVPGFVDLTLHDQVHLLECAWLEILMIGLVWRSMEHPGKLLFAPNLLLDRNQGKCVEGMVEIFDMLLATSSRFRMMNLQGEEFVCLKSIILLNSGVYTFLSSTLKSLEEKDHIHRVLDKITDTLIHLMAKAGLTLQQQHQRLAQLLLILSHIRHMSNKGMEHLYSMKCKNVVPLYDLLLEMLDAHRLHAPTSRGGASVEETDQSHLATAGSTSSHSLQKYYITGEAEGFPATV
Sequence of Transcription factor Sp1 (Homo sapiens) (P08047 whole entry, looked up): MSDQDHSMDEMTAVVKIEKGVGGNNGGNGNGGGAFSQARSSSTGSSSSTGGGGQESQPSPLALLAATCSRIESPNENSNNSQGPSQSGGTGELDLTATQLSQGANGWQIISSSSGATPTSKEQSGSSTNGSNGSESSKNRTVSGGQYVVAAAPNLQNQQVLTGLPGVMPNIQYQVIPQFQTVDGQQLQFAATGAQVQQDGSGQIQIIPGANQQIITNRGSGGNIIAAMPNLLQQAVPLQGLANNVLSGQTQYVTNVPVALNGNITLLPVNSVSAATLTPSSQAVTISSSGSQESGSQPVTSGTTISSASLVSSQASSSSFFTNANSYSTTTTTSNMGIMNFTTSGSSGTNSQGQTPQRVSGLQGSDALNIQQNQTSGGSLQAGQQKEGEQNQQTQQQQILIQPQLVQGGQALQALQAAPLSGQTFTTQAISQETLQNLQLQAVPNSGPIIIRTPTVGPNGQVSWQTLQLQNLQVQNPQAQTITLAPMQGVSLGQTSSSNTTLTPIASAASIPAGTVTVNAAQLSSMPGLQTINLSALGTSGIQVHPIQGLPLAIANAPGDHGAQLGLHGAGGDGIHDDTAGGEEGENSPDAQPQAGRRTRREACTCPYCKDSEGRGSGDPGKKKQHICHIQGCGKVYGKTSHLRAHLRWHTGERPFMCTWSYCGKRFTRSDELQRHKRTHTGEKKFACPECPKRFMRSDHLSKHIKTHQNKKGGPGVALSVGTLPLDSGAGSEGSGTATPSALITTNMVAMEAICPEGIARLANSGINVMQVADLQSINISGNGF

A word on the AC50: it is the concentration giving half of the maximal activity seen. For `O=S(=O)(O)c1ccccc1C=Cc1ccc(-c2ccc(C=Cc3ccccc3S(=O)(=O)O)cc2)cc1`, the result in experiment [1], in [2], in [3], in experiment [4], in [5] and in experiment [6] was inactive. The outcome in [7], in experiment [8], in experiment [11], in experiment [12], in experiment [13] and in experiment [14] was inactive. The AC50 is 32.4 µM (active) in [9] and 57.8 µM (active) in [10].
For `COc1ccc(-c2coc3cc(O)ccc3c2=O)cc1`, the AC50 was 11.3 µM (active) in experiment [1] and 1.21 µM (active) in experiment [12]. Also, the compound was classed as inactive in [2], in experiment [4], in experiment [5], in experiment [6], in experiment [15] and in experiment [8]. The compound was classed as inactive in [9], in [10], in [11] and in experiment [13].
Turning to `CC(C)COC(=O)C=Cc1ccccc1`, the AC50 in experiment [1] was 27.2 µM (active); in experiment [12], 71.6 µM (active). Further, the compound was called inactive in experiment [3], in [4], in [5], in experiment [6], in experiment [15] and in [7]. The compound was called inactive in [8], in [9], in [10], in experiment [13] and in experiment [16].
For the compound `CCN(CC)c1ccc(C(=O)c2ccccc2C(=O)O)c(O)c1`, the outcome in experiment [3], in experiment [4], in [6], in experiment [15], in [7] and in experiment [8] was inactive. Moreover, the result in experiment [9], in experiment [10], in [12] and in experiment [13] was inactive. Further, the half-maximal activity concentration (AC50) in [11] was 1.7 µM (active).
Take `O=C1c2ccccc2C(=O)C1c1nc2ccccc2c(Br)c1O`: the AC50 in experiment [1] was 5.42 µM (active). The result in experiment [2], in [3], in [4], in experiment [5], in experiment [6] and in [15] was inactive. Also, the result in [8], in experiment [9], in experiment [12], in experiment [13], in experiment [14] and in experiment [16] was inactive.
